These results are taken from PubChem BioAssay (NCATS).

Inconclusive results are not listed. Where a call stands in place of a potency, no number is given. The source made the active and inactive calls. Calls come from the whole dose curve; as a rule, active = well fitted curve in the direction sought with a large enough effect; inconclusive = small, poorly fitted or top-dose-only effect, or another doubt; inactive = no such curve, though single readings can be large; an effect the other way counts as inactive or inconclusive. Where a SMILES comes first, the peptide text is derived from it. [ ]: non-standard residue; d: D form. ξ: configuration not given here. ξPhe(βξ-Me) = CC(c1ccccc1)C(N)C(=O)O; GABA = NCCCC(=O)O

Tested on in one assay: not listed separately
As to the kind of experiment: Primary fluorescence-based thiol-reactive (MSTI) qHTS assay for identification of artifact compounds. (AID 1845221). Note: nearly all actives have a fitted effect of over 65% in size. Note: potency is the fitted concentration of half-maximal effect. The conditions noted are these: MSTI thiol-reactivity probe, 1 h; series mostly up to 53.8 µM. The method in brief:
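In PBS pH 7.4 with 2% DMSO, each compound met 4 uM MSTI for one hour at ambient temperature, shielded from light, before fluorescence detection.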
Background: qHTS replaces the single test concentration by a dilution series.
Consider `COc1c(C)c2c(c(O)c1C/C=C(\C)CC/C=C(\C)CCC(=O)O)C(=O)OC2`, for which the Potency entry is “inactive”. The same measure, in the same setting: under `C=CC(C)(C)C1(CC2NC(=O)C3CCCN3C2=O)C(=O)Nc2cc3c(cc21)C=CC(C)(C)O3` (stereo not given) stands “inactive”.

In the case of `CCCCS(=O)(=O)Nc1ncnc(OCCOc2ncc(Br)cn2)c1-c1ccc(Br)cc1`, the Potency result is “inactive”. Take `COc1cc(CC(COC2OC(CO)C(O)C(O)C2O)c2cc(/C=C/CO)cc(OC)c2O)ccc1O` (stereo not given): the Potency was 9.22 µM (active).

In the case of `CC1(C)CCC(C)(C)c2cc([C@@H](O)C(=O)Nc3ccc(C(=O)O)cc3F)ccc21`, the Potency entry is “inactive”.

As to `CC1(C)C(=O)C(C)(C)c2cc(C(=O)Nc3ccc(C(=O)O)cc3)ccc21`, the Potency entry is “inactive”. Regarding `CC(NCc1ccc(OCc2cccc(F)c2)cc1)C(N)=O` (stereo not given), the Potency result is “inactive”.

Another assay relates to Nanoluciferase (engineered Oplophorus gracilirostris luciferase). As to the kind of experiment: Primary Nanoluciferase (NLuc) qHTS assay for identification of artifact compounds. (AID 1845222). Particulars: NLuc-conditioned medium, Nano-Glo luminescence, 5 min; series mostly up to 54.1 µM. The method in brief: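 Luminescence from secreted NLuc (filtered, 1:55-diluted S16 cell medium) read 5 min after Nano-Glo substrate; compounds preincubated 15 min, RT. Hill fits of inhibition normalized to DMSO and no-enzyme.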
In the case of `OC[C@H]1O[C@@H](Oc2cc(O)cc(/C=C/c3ccc(O)cc3)c2)[C@H](O)[C@@H](O)[C@@H]1O`, the Potency entry is “inactive”.

Consider `CC(/C=C/C1(O)C(C)(C)CC(O)CC1(C)O)OC1OC(CO)C(O)C(O)C1O` (stereo not given), for which the Potency entry was “inactive”. On to `CC1CCC2C(C(=O)O)=CC3C(O)C(C)(C)CC123` (stereo not given), for which the Potency result is “inactive”. As for `C/C=C/C1=CC2=C(CO1)C(=O)[C@](C)(O)[C@H](OC(=O)c1c(O)cc(OC)c(O)c1C)C2`, the Potency entry is “inactive”.

For the molecule `CC1(C)CCC[C@@]2(C)[C@H]1[C@H](O)C=C1COC(=O)[C@@]12O`, the Potency result was “inactive”. Same read-out and setting: under `O=c1c2cccnc2n(-c2cccc([N+](=O)[O-])c2)c(=O)n1Cc1ccncc1` stands “inactive”; under `CC1(C)C(O)CCC2(C)C1C(O)C=C1COC(=O)C12O` (stereo not given), “inactive”; under `CC1=C2C=C(CO)C(CO)CCC2(C)CCC1=O` (stereo not given), “inactive”. For `COc1cc(C2Oc3c(O)cc(CCCO)cc3C2CO)ccc1O[C@H]1O[C@H](C)[C@@H](O)[C@H](O)[C@@H]1O` (stereo not given in full), the Potency entry was “inactive”. Consider `CC1(CCC(=O)O)C(=O)C=CC23CC4CC(OC4(C)C2O)C13` (stereo not given), for which the Potency entry was “inactive”. `CC1CCC(=O)CC(O)C(O)CC(=O)O1` (stereo not given): the Potency entry was “inactive”. Still for that read-out and setting: the value for `CC(C(=O)O)C1CCC2(C)C3C(=O)C=C4C(CCC(=O)C4(C)C)C3(C)CCC12C` (stereo not given) was “inactive”. Same read-out and setting: the value for `COc1cc(/C=C/C(=O)O[C@H]2[C@H](OC(=O)/C=C/c3cc(OC)c(O)c(OC)c3)O[C@H](CO[C@@H]3O[C@H](CO)[C@@H](O)[C@H](O)[C@H]3O)[C@@H](O)[C@@H]2O)ccc1O` was “inactive”; that for `CCOc1ccc(C(Nc2ccccn2)c2ccc3ccc(C)nc3c2O)cc1C` (stereo not given) was “inactive”. Same read-out and setting: the value for `COC(=O)C1=CO[C@@H](O[C@@H]2O[C@H](COC(=O)/C=C/c3cc(OC)c(O)c(OC)c3)[C@@H](O)[C@H](O)[C@H]2O)[C@@H]2C(CO)=CC[C@H]12` was “inactive”. As for `COC(=O)[C@@]1(C)CC[C@]2(C(=O)O[C@@H]3O[C@H](CO)[C@@H](O)[C@H](O)[C@H]3O)CC[C@]3(C)C(=CCC4[C@@]5(C)CC[C@H](O[C@@H]6O[C@H](C(=O)O)[C@@H](O)[C@H](O)[C@H]6O)C(C)(C)C5CC[C@]43C)[C@@H]2C1` (stereo not given in full), the activity, negative = inhibition is -2.3% [at 11.6 µM] (inactive). Consider `CCc1c(CC(N)=O)c2cc(OCCCP(=O)(O)O)ccc2n1Cc1ccccc1`, for which the Potency result is “inactive”. Still for that read-out and setting: under `COc1ccc(/C=C/C(=O)O[C@@H]2[C@@H](OC(C)=O)[C@@H](OC(C)=O)[C@H](O[C@H]3[C@@H]4C=CO[C@@H](O[C@@H]5O[C@H](CO)[C@@H](O)[C@H](O)[C@H]5O)[C@@H]4[C@@]4(CO)O[C@@H]34)O[C@H]2C)cc1O` stands “inactive”; under `CC1=CC(=O)C2C(C)(C)CC(O)CC2(C)C1CO` (stereo not given), “inactive”; under `CC(C)CC1NC(=O)C(C(C)c2ccccc2)NC(=O)C(C(C)C)NC(=O)C(C)NC(=O)CCCNC(=O)C(Cc2c[nH]c3ccccc23)NC(=O)C(C)NC1=O` (stereo not drawn) (cyclo([GABA]AV[ξPhe(βξ-Me)]LAW); configuration not given here), “inactive”. The same measure, in the same setting: the value for `NCCOCCOCCNC(=O)Cc1ccc(Nc2nc(NCc3ccc(F)cc3)nc(NCC3CCCCC3)n2)cc1` was “inactive”; that for `COc1cc(C(O)C(CO)Oc2ccc(CCCO[C@@H]3O[C@@H](C)[C@H](O)[C@@H](O)[C@H]3O)cc2OC)ccc1O` (stereo not given in full) was “inactive”.

As for `CN1C(=O)c2ccccc2NC(=O)[C@]12O[C@@H]2c1cccc(O)c1`, the Potency entry was “inactive”.

For `CNC(=O)COC(=O)NCCC1CCN(c2cccc(C)n2)CC1`, the Potency entry was “inactive”.

Take `CC1CC(O)C2(C)C(C(=O)O)=CCCC2C1(C)CCc1ccoc1` (stereo not given): the Potency entry was “inactive”.

Regarding `C=C[C@H]1[C@H](O[C@@H]2O[C@H](CO)[C@@H](O)[C@H](O)[C@H]2O)OC=C(C(=O)OC)[C@H]1C[C@@H]1N[C@H](C(=O)O)Cc2c1[nH]c1ccccc21`, the Potency entry was “inactive”.

On to `CC(C)=CCc1ccc(Oc2c(O)cc(C)cc2CO)c(C(=O)O)c1O`, for which the Potency result was “inactive”.

For `COCCN(C)Cc1ccc2nc3sc(C(=O)N(C)C4CCCCC4)cn3c2c1`, the Potency entry is “inactive”. For `C=C1CCC2[C@@](C)(C=O)CCC[C@]2(C)[C@H]1CC/C(C)=C/CO` (stereo not given in full), the Potency entry is “inactive”. On the same count and under the same terms, under `CO[C@@H]1CC[C@H](OC[C@]2(COC(=O)c3ccc(C)[nH]3)[C@H](OC(C)=O)CC[C@@]3(C)[C@@H]4CC=C(C)[C@@H](C5=C(O)C(=O)OC5O)[C@]4(C)CC[C@@H]32)O[C@H]1C` (stereo not given in full) stands “inactive”; under `C/C=C(\C)C(=O)O[C@H]1[C@@H](O[C@]2(COC(=O)CC(C)C)O[C@H](COC(=O)C(C)C)[C@@H](OC(C)=O)[C@@H]2O)O[C@H](COC(C)=O)[C@@H](O)[C@@H]1O`, “inactive”. On to `CC(C)CC(=O)n1cc(C(N)=O)c(=O)cc1C(O)c1ccccc1` (stereo not given), for which the Potency result was “inactive”. Regarding `O=C(O[C@H]1[C@@H]2C=CO[C@@H](O[C@@H]3O[C@H](CO)[C@@H](O)[C@H](O)[C@H]3O)[C@@H]2[C@@]2(CO)O[C@@H]12)c1ccc(O)cc1`, the Potency result was “inactive”.
